Over roughly 68,000 sequences, “fluorescence intensity (a.u.)” has its median near 9,100; the highest 2% begin near 16,000. For the sample, the highest values were picked, then their nearest neighbours and some sequences at random.

The text below walks through data of publication PMC7819943, “Rice protein-binding microarrays: a tool to detect cis-acting elements near promoter regions in rice”.

Sequence of OsWRKY34 (Q0JBA9 entry or part of it): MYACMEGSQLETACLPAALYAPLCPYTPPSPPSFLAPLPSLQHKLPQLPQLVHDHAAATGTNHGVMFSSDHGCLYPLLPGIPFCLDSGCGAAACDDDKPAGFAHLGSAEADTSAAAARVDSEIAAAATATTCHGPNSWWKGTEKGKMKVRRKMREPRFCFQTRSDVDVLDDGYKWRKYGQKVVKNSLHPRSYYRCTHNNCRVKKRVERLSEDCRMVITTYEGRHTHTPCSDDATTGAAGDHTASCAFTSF

The assay concerns the target OsWRKY34 (Oryza sativa, UniProt Q0JBA9 1-250). Description: protein-binding microarray (RPBM); PBS, 2% BSA, 51.3 ng/ul salmon testes DNA, 50 uM zinc acetate, 200 nM TF, 25 C, 1 h; high values mean tight binding. The settings on record: protein: recombinant; tags: N-terminal polyhistidine and DsRed monomer fusion (pET32a); label: CyDye5-dUTP incorporated in the synthesized complementary strand; 3' TTTTT single-stranded linker to array surface; dsDNA, one strand shown. The procedure, abridged: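 An Axon 4000B scanner gave the binding signal as per-feature fluorescence intensity in arbitrary units. This followed washing of a custom Agilent array that had been incubated for 1 h at 25 °C with 200 nM protein in PBS, 2% BSA, salmon testes DNA and 50 µM zinc acetate. The proteins were transcription factors fused at the N-terminus to polyhistidine and DsRed, expressed in E. coli BL21-CodonPlus and purified on Ni–NTA.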
For the sequence “ACAGAACGAACCACCTATACGTACGTTTTCTCTCTTTTGACGGAGTCACCTAGTGCAG”, the binding signal was 8040 fluorescence intensity (a.u.).
Next, “TGTCCGGTATTTTAAGTTTAGGGTGAGTAATATCTGGTTTCGGAGTCACCTAGTGCAG”: 10600 fluorescence intensity (a.u.); “CCCTTTTTTATACCGTGGCATATCTCTCTGCATTTAATCTCGGAGTCACCTAGTGCAG”: 13700 fluorescence intensity (a.u.); “GGGTGAGTAATATCTGGTTTTTGGGTTTAGGGCGGTAATTCGGAGTCACCTAGTGCAG”: 17700 fluorescence intensity (a.u.).
For “TGTTGACTTTTTAAAACATGTTTGACCGTTCATATTATTCCGGAGTCACCTAGTGCAG”, the binding signal is 15700 fluorescence intensity (a.u.).
The value for “CGTAGGTAAGTAGGGTTATTATAGTTATTTGTGTATATATCGGAGTCACCTAGTGCAG” was 9300 fluorescence intensity (a.u.).
Next, “ATACCGCCTATTTGCCACTCGTTTTTCTTCTCTTGGGCCGCGGAGTCACCTAGTGCAG”: 18700 fluorescence intensity (a.u.); “GGCTCGGGGCGGCGGAATCATGGGCGATTGGGGCGGCAACCGGAGTCACCTAGTGCAG”: 22500 fluorescence intensity (a.u.); “TTGTTCTCTTTTTTTTTGCGTGCGTTGACTTTATCTTCAACGGAGTCACCTAGTGCAG”: 19900 fluorescence intensity (a.u.).
As to “ACTACAGTCCCTCGCCATGCATGCGCCGTCAGATGTCCAACGGAGTCACCTAGTGCAG”, the binding signal is 11500 fluorescence intensity (a.u.).
For the sequence “GTGTTGTGTTTATTTTTTTATAATATCCATGATTGTAATCCGGAGTCACCTAGTGCAG”, the binding signal was 9640 fluorescence intensity (a.u.).
Next, “CGCTTACAGTCCACTCTCCACTGCGCCCGCATGAGTCATGCGGAGTCACCTAGTGCAG”: 8880 fluorescence intensity (a.u.).
Next, “CTCCTCTCGCCGCCGCCGCCACCGCCACCGCCGCCGCTCCCGGAGTCACCTAGTGCAG”: 10100 fluorescence intensity (a.u.); “ACCATGGGCGCACACGCTTCACTGCGTCTTTTTCCATCCACGGAGTCACCTAGTGCAG”: 8320 fluorescence intensity (a.u.); “AATCCATTTCCCATTCGCCATTCCCCATCCTTATCTCTTACGGAGTCACCTAGTGCAG”: 8660 fluorescence intensity (a.u.).
On to “AACTTTACAATTTTTTTATGTCATCCATGTCACATGTTTTCGGAGTCACCTAGTGCAG”, for which the binding signal is 9030 fluorescence intensity (a.u.).
As for “CGCGCCCTCCTCCGCCGCCGCTCGCCGCCGTTCGTCTCCGCGGAGTCACCTAGTGCAG”, the binding signal was 9840 fluorescence intensity (a.u.).
The value for “CCATTTGTCCACCACCACCTCCACCACCTGACACGTCGTCCGGAGTCACCTAGTGCAG” was 8050 fluorescence intensity (a.u.); that for “CCAGGAGGGTGAGCTTGATGCAGGGGCGGGTGCGGGCGAGCGGAGTCACCTAGTGCAG” was 12500 fluorescence intensity (a.u.).
The value for “GGTCGTCGTCTTTGCATTGTCTCCTTGTCCGGTACGTTGGCGGAGTCACCTAGTGCAG” was 9400 fluorescence intensity (a.u.); that for “TCTGTATTAGCGTTCGGTTGTTTTATTTGACTTTCCAAATCGGAGTCACCTAGTGCAG” was 8360 fluorescence intensity (a.u.).
Next, “GATGTGAATCACCCTTTGCTTTGCTGAATCTACTCCTACACGGAGTCACCTAGTGCAG”: 10600 fluorescence intensity (a.u.); “CGTTTTTGTGTCTTTCATTTGAGGAGGAACTGCGATTCTTCGGAGTCACCTAGTGCAG”: 9400 fluorescence intensity (a.u.); “ATGAAATGTTTGTCATTTCTGGTGGGGCTGTTAGTTAATTCGGAGTCACCTAGTGCAG”: 9970 fluorescence intensity (a.u.).
Consider “ATCGAATGGTTGGTTCGGTTTGGTTTTGATTGATCGATATCGGAGTCACCTAGTGCAG”, for which the binding signal was 22300 fluorescence intensity (a.u.).
Regarding “GCATTAGAACGAGCGCACCCACTTTCAGTTCTCAAATTATCGGAGTCACCTAGTGCAG”, the binding signal is 8670 fluorescence intensity (a.u.).
The value for “ACTCCGGCGGGTTAGGGTTTGGGGTTGGGGTGAGGGTAGGCGGAGTCACCTAGTGCAG” was 10900 fluorescence intensity (a.u.); that for “GCCTCTGCCAGCCGACGGCCGTTCGGCCCTCCGCGCACGCCGGAGTCACCTAGTGCAG” was 8320 fluorescence intensity (a.u.); that for “CTGATGGTGTTGGTGATGGTGGTGCGGGTGCGGCAGTTGACGGAGTCACCTAGTGCAG” was 13200 fluorescence intensity (a.u.).
The value for “CGCCACCGTCCTGCTCACCGGCGTTCCGCCGGAACGACTTCGGAGTCACCTAGTGCAG” was 9640 fluorescence intensity (a.u.); that for “CCAAGCGCCCGCCGCCTCGCTCCCTCCTCTTCCTTGACCTCGGAGTCACCTAGTGCAG” was 35200 fluorescence intensity (a.u.).
On to “GCTATCGCCGGTTTCGTCATCAATAATCTTCTCTGCCTCTCGGAGTCACCTAGTGCAG”, for which the binding signal is 8820 fluorescence intensity (a.u.).
In the case of “AACCTTTCTATAGATTTTTTTTTTTTACAAAAACACATCACGGAGTCACCTAGTGCAG”, the binding signal is 11700 fluorescence intensity (a.u.).
Next, “ATTATCCTGATCAAAATTCCCGCAATTCCTTAACACATGTCGGAGTCACCTAGTGCAG”: 10200 fluorescence intensity (a.u.); “CCACTCACTCTGTGTTTCACTTGCTGCCTTTCAGTTGCAACGGAGTCACCTAGTGCAG”: 8820 fluorescence intensity (a.u.).
In the case of “GGTATCTGTTGCTGCTTGCTGGTTCTCGTGCTATTGTTCTCGGAGTCACCTAGTGCAG”, the binding signal is 19900 fluorescence intensity (a.u.).
Regarding “AGAGATCGGGGTTTGGTTTTTTGGAGGGGAGAGCGGAGTGCGGAGTCACCTAGTGCAG”, the binding signal was 10200 fluorescence intensity (a.u.).
The value for “TGGCCGCGGCTGCTGCTGAGTGTGGTGGTGGTGGGAGGCACGGAGTCACCTAGTGCAG” was 8880 fluorescence intensity (a.u.).
The value for “CTCCGTTTTTTAATAGATGACACCGTTGACTTTTTCTCACCGGAGTCACCTAGTGCAG” was 30600 fluorescence intensity (a.u.); that for “CGTTCATTCCGCATCCAATGGCAGCACTGGTTCCTAGCTTCGGAGTCACCTAGTGCAG” was 8110 fluorescence intensity (a.u.); that for “CATATTTTAATTTTAATGTATGACACCGTTGACTTTTCGACGGAGTCACCTAGTGCAG” was 16000 fluorescence intensity (a.u.).
Next, “GTCGTCTCATACCAATCGTGCGGCGGCGGCGGCGGGGATGCGGAGTCACCTAGTGCAG”: 10400 fluorescence intensity (a.u.).
As to “AACAGTGGTATCGTTGTGTAGGGGTGGGCTGGCAAAAAGACGGAGTCACCTAGTGCAG”, the binding signal was 20000 fluorescence intensity (a.u.).
